In PubChem BioAssay (NCI) one finds growth data, which are given here for 15 compounds.

The panel holds about 83,000 compounds, 20% with a hit somewhere; the sample as a whole holds those more often.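 Testing used 96-well plates and a 48-hour single-concentration exposure. Example: -40 means 40% of the starting cells died.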 A number with no mark means an inactive call. Calls of active or inactive are those of the source. Rule for the calls: active = growth percent below 10; inactive = the rest.

Among the test systems are SR leukemia; RPMI-8226 leukemia; OVCAR-8 ovarian; OVCAR-5 ovarian; OVCAR-4 ovarian; SK-OV-3 ovarian; IGROV1 ovarian; OVCAR-3 ovarian; HS 578T breast; NCI/ADR-RES ovarian.
Holding throughout (experiment): NCI-60 one-dose screen, 48 h (100 = growth as untreated, 0 = no growth, -100 = all killed)
Holding throughout (details): 10 µM

Consider `O=C(O)c1cccc([N+](=O)[O-])c1O`, for which the growth is 94.4% in the test with SR leukemia; 107% in the test on RPMI-8226 leukemia; 113% in the test with OVCAR-8 ovarian; 112% with OVCAR-5 ovarian; 111% in the test on OVCAR-4 ovarian; 98.4% in the test on SK-OV-3 ovarian. In addition, the growth with IGROV1 ovarian is 94.4%; in the test with OVCAR-3 ovarian, 116%; in the test on HS 578T breast, 112%; with NCI/ADR-RES ovarian, 102%.
`COc1cc(-c2ccc(NC(=O)NC3CC3)c(OC)c2)ccc1NC(=O)NC1CC1`: the growth is 1.38% (active) in the test with SR leukemia; 36.2% in the test with RPMI-8226 leukemia; 57.9% in the test with OVCAR-8 ovarian; 101% with OVCAR-5 ovarian; 80.4% in the test with OVCAR-4 ovarian; 75.5% in the test on SK-OV-3 ovarian. The growth is 83.8% with IGROV1 ovarian, 97.3% in the test on OVCAR-3 ovarian, 81.5% in the test with HS 578T breast and 90.3% with NCI/ADR-RES ovarian.
For the compound `CC(=O)OC(OC(C)=O)C1CCCO1` (stereo not given), the growth was 135% with SR leukemia; 114% with RPMI-8226 leukemia; 103% in the test on OVCAR-8 ovarian; 100% in the test on OVCAR-5 ovarian; 97.9% with OVCAR-4 ovarian; 105% with SK-OV-3 ovarian. The growth is 110% with IGROV1 ovarian, 114% in the test on OVCAR-3 ovarian, 105% with HS 578T breast and 94.5% with NCI/ADR-RES ovarian.
As to `Cc1ccc(C(=O)c2ccccc2)c(C)c1`, the growth was 127% in the test on SR leukemia; 98% in the test with RPMI-8226 leukemia; 109% with OVCAR-8 ovarian; 95.3% in the test on OVCAR-5 ovarian; 103% with OVCAR-4 ovarian; 99.2% with SK-OV-3 ovarian. In addition, the growth in the test on IGROV1 ovarian is 101%; in the test on OVCAR-3 ovarian it was 112%; in the test on HS 578T breast, 113%; with NCI/ADR-RES ovarian, 99.7%.
For `CCO/C=C1\SC(=S)N(c2cccc(C)c2)C1=O`, the growth is 87.9% in the test on SR leukemia; 92.4% with RPMI-8226 leukemia; 101% in the test on OVCAR-8 ovarian; 106% with OVCAR-5 ovarian; 100% in the test with OVCAR-4 ovarian; 88.7% in the test on SK-OV-3 ovarian. Besides, the growth is 107% in the test on IGROV1 ovarian, 104% in the test on OVCAR-3 ovarian, 103% with HS 578T breast and 109% in the test with NCI/ADR-RES ovarian.
`COC(=O)c1ccc(NC(=O)CCl)cc1`: the growth with SR leukemia is 38.7%; with RPMI-8226 leukemia, 70.4%; in the test with OVCAR-8 ovarian, 85.5%; in the test with OVCAR-5 ovarian, 96.4%; with OVCAR-4 ovarian, 95.4%; in the test with SK-OV-3 ovarian, 96.7%. Also, the growth with IGROV1 ovarian was 50.6%; with OVCAR-3 ovarian it was 82.4%; with HS 578T breast, 74.9%; in the test with NCI/ADR-RES ovarian it was 97.1%.
For the compound `CCN=c1cc2sc3cc(NCC)c(C)cc3nc-2cc1C`, the growth in the test with SR leukemia is 13.4%; in the test on RPMI-8226 leukemia it was 2.43% (active); in the test with OVCAR-8 ovarian, -16.3% (active); in the test on OVCAR-5 ovarian, 27.5%; in the test with OVCAR-4 ovarian, 17.2%; in the test with SK-OV-3 ovarian it was 16.1%. The growth in the test with IGROV1 ovarian was 15.2%; in the test with OVCAR-3 ovarian, -33.8% (active); in the test with HS 578T breast, 50.8%; with NCI/ADR-RES ovarian it was 19.9%.
For `CN(C)c1ccc(CNC(C(=O)c2ccccc2)c2ccccc2)cc1` (stereo not given), the growth in the test on SR leukemia was 90.8%; in the test on RPMI-8226 leukemia, 94.4%; in the test with OVCAR-8 ovarian, 95.9%; with OVCAR-5 ovarian, 110%; with OVCAR-4 ovarian, 99.1%; in the test with SK-OV-3 ovarian, 103%. Also, the growth was 98.2% in the test on IGROV1 ovarian, 114% in the test on OVCAR-3 ovarian, 46.1% with HS 578T breast and 101% in the test with NCI/ADR-RES ovarian.
In the case of `N/N=C(/Cc1ccccc1)NNC(N)=S`, the growth is 99.2% in the test with SR leukemia; 100% in the test with RPMI-8226 leukemia; 108% in the test on OVCAR-8 ovarian; 111% with OVCAR-5 ovarian; 101% in the test with OVCAR-4 ovarian; 106% in the test with SK-OV-3 ovarian. Besides, the growth in the test with IGROV1 ovarian was 95.2%; with OVCAR-3 ovarian, 111%; in the test with HS 578T breast, 106%; with NCI/ADR-RES ovarian, 107%.
For the compound `COc1ncnc2c1cnn2C`, the growth with SR leukemia was 82.6%; in the test on RPMI-8226 leukemia it was 107%; in the test with OVCAR-8 ovarian, 103%; in the test on OVCAR-5 ovarian, 103%; with OVCAR-4 ovarian, 117%; with SK-OV-3 ovarian it was 104%. Besides, the growth is 110% in the test on IGROV1 ovarian, 109% in the test on OVCAR-3 ovarian, 114% with HS 578T breast and 104% in the test with NCI/ADR-RES ovarian.
Consider `Cc1cccc(C(=O)N(C(C)C)C(C)C)c1`, for which the growth in the test with SR leukemia was 110%; in the test with RPMI-8226 leukemia, 93.1%; in the test on OVCAR-8 ovarian, 100%; in the test on OVCAR-5 ovarian it was 98%; in the test with OVCAR-4 ovarian, 104%; in the test on SK-OV-3 ovarian, 92.4%. Also, the growth is 103% in the test with IGROV1 ovarian, 107% in the test on OVCAR-3 ovarian, 90.6% in the test with HS 578T breast and 102% in the test with NCI/ADR-RES ovarian.
For `Cc1nc2c(ccc3ccccc32)s1`, the growth in the test on SR leukemia was 91.3%; in the test with RPMI-8226 leukemia, 100%; with OVCAR-8 ovarian, 94.1%; with OVCAR-5 ovarian, 102%; in the test on OVCAR-4 ovarian, 108%; in the test with SK-OV-3 ovarian it was 107%. Besides, the growth with IGROV1 ovarian is 109%; in the test with OVCAR-3 ovarian, 121%; in the test with HS 578T breast, 106%; with NCI/ADR-RES ovarian it was 108%.
With `C/C(=N/NC(N)=O)c1ccco1`, the growth with SR leukemia was 87.3%; in the test with RPMI-8226 leukemia it was 118%; in the test on OVCAR-8 ovarian, 106%; in the test on OVCAR-5 ovarian, 100%; in the test with OVCAR-4 ovarian it was 110%; in the test with SK-OV-3 ovarian, 84.1%. The growth is 104% in the test on IGROV1 ovarian, 104% in the test on OVCAR-3 ovarian, 110% in the test with HS 578T breast and 101% with NCI/ADR-RES ovarian.
Consider `O=S(=O)(O)c1cc(O)c2c(N=Cc3ccccc3O)c(S(=O)(=O)O)ccc2c1`, for which the growth in the test with SR leukemia was 95.1%; in the test on RPMI-8226 leukemia it was 97.5%; in the test with OVCAR-8 ovarian it was 105%; in the test on OVCAR-5 ovarian it was 103%; with OVCAR-4 ovarian it was 109%; with SK-OV-3 ovarian it was 103%. Further, the growth in the test on IGROV1 ovarian was 88.4%; in the test on OVCAR-3 ovarian, 105%; with HS 578T breast, 103%; with NCI/ADR-RES ovarian it was 104%.
Turning to `O=[N+]([O-])c1ccc(S(=O)(=O)NN=C2CCCCC2)cc1`, the growth in the test with SR leukemia is 96.9%; in the test on RPMI-8226 leukemia it was 110%; in the test with OVCAR-8 ovarian, 101%; in the test with OVCAR-5 ovarian it was 114%; in the test on OVCAR-4 ovarian, 99.5%; with SK-OV-3 ovarian it was 100%. Also, the growth in the test on IGROV1 ovarian was 103%; with OVCAR-3 ovarian, 114%; with HS 578T breast, 141%; in the test with NCI/ADR-RES ovarian, 115%.
